# Results: the supplement of paper PMC12282887
# ± gives the standard deviation of the averaged measurements.
# Legend:
# Experiment in all cases: promoter activity interaction Z-score (Lux/OD deviation from empty-vector control); higher = stronger promoter induction by the compound
# [1] = system: E. coli BW25113 robp lux reporter
# Procedure, shortened: (§1)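 E. coli BW25113 luxCDABE reporter strains grew at 37°C in 40 µl LB Lennox in 384-well plates, with OD600 and luminescence read every 30 min for 12 h. After integration over 0–8 h for wild type or 1–9 h for deletion strains, wells under 10% of the median growth value were removed. Each score is the Z-transformed residual of growth-normalised luminescence fitted against a control.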
# [2] = system: E. coli BW25113 soxSp lux reporter
# Procedure, shortened: as §1
# [3] = system: E. coli BW25113 tolCp lux reporter
# Procedure, shortened: as §1
# [4] = system: E. coli BW25113 acrABp lux reporter
# Procedure, shortened: as §1
# [5] = system: E. coli BW25113 marRABp lux reporter
# Procedure, shortened: as §1
# [6] = system: E. coli BW25113 micFp lux reporter
# Procedure, shortened: as §1
# [7] = system: E. coli BW25113 ompFp lux reporter
# Procedure, shortened: as §1
# [8] = 0.01 µg/ml, genetic background: wild type
# [9] = 0.01 µg/ml, genetic background: ΔmarA
# [10] = 0.01 µg/ml, genetic background: Δrob
# [11] = 0.01 µg/ml, genetic background: ΔsoxS
# [12] = 0.0012 µg/ml, genetic background: wild type
# [13] = 0.0012 µg/ml, genetic background: ΔmarA
# [14] = 0.0012 µg/ml, genetic background: Δrob
# [15] = 0.0012 µg/ml, genetic background: ΔsoxS
# [16] = 0.0024 µg/ml, genetic background: wild type
# [17] = 0.0024 µg/ml, genetic background: ΔmarA
# [18] = 0.0024 µg/ml, genetic background: Δrob
# [19] = 0.0024 µg/ml, genetic background: ΔsoxS
# [20] = 0.0048 µg/ml, genetic background: wild type
# [21] = 0.0048 µg/ml, genetic background: ΔmarA
# [22] = 0.0048 µg/ml, genetic background: Δrob
# [23] = 0.0048 µg/ml, genetic background: ΔsoxS
# [24] = 0.53 µg/ml, genetic background: wild type
# [25] = 0.53 µg/ml, genetic background: ΔmarA
# [26] = 0.53 µg/ml, genetic background: Δrob
# [27] = 0.53 µg/ml, genetic background: ΔsoxS
# [28] = 1.1 µg/ml, genetic background: wild type
# [29] = 1.1 µg/ml, genetic background: ΔmarA
# [30] = 1.1 µg/ml, genetic background: Δrob
# [31] = 1.1 µg/ml, genetic background: ΔsoxS
# [32] = 2.1 µg/ml, genetic background: wild type
# [33] = 2.1 µg/ml, genetic background: ΔmarA
# [34] = 2.1 µg/ml, genetic background: Δrob
# [35] = 2.1 µg/ml, genetic background: ΔsoxS
# [36] = 4.2 µg/ml, genetic background: wild type
# [37] = 4.2 µg/ml, genetic background: ΔmarA
# [38] = 4.2 µg/ml, genetic background: Δrob
# [39] = 4.2 µg/ml, genetic background: ΔsoxS
structure (smiles),measurement,setting,value
CO/N=C(\C(=O)N[C@@H]1C(=O)N2C(C(=O)O)=C(COC(C)=O)CS[C@H]12)c1csc(N)n1 [Cefotaxime],promoter activity interaction Z-score,[1]; [8],-1.42 ± 0.066
same,promoter activity interaction Z-score,[1]; [9],-2.06 ± 1.6
same,promoter activity interaction Z-score,[1]; [10],-1.76 ± 0.19
same,promoter activity interaction Z-score,[1]; [11],-2.39 ± 0.34
same,promoter activity interaction Z-score,[2]; [12],0.251 ± 0.06
same,promoter activity interaction Z-score,[2]; [13],-0.00348 ± 0.14
same,promoter activity interaction Z-score,[2]; [14],0.17 ± 0.16
same,promoter activity interaction Z-score,[2]; [15],0.0148 ± 0.24
same,promoter activity interaction Z-score,[2]; [16],0.182 ± 0.044
same,promoter activity interaction Z-score,[2]; [17],0.121 ± 0.06
same,promoter activity interaction Z-score,[2]; [18],0.225 ± 0.25
same,promoter activity interaction Z-score,[2]; [19],0.066 ± 0.3
same,promoter activity interaction Z-score,[2]; [20],-0.0447 ± 0.15
same,promoter activity interaction Z-score,[2]; [21],-0.225 ± 0.1
same,promoter activity interaction Z-score,[2]; [22],-0.0284 ± 0.17
same,promoter activity interaction Z-score,[2]; [23],-0.179 ± 0.2
same,promoter activity interaction Z-score,[2]; [8],-0.209 ± 0.042
same,promoter activity interaction Z-score,[2]; [9],-0.312 ± 0.071
same,promoter activity interaction Z-score,[2]; [10],-0.223 ± 0.19
same,promoter activity interaction Z-score,[2]; [11],0.193 ± 0.17
same,promoter activity interaction Z-score,[3]; [12],0.0259 ± 0.64
same,promoter activity interaction Z-score,[3]; [13],0.293 ± 0.38
same,promoter activity interaction Z-score,[3]; [14],-0.312 ± 0.38
same,promoter activity interaction Z-score,[3]; [15],-0.0825 ± 0.76
same,promoter activity interaction Z-score,[3]; [16],0.373 ± 1.2
same,promoter activity interaction Z-score,[3]; [17],0.241 ± 0.74
same,promoter activity interaction Z-score,[3]; [18],-0.132 ± 1.1
same,promoter activity interaction Z-score,[3]; [19],-0.287 ± 1.4
same,promoter activity interaction Z-score,[3]; [20],0.132 ± 0.29
same,promoter activity interaction Z-score,[3]; [21],-0.365 ± 0.46
same,promoter activity interaction Z-score,[3]; [22],-0.311 ± 0.89
same,promoter activity interaction Z-score,[3]; [23],0.17 ± 0.82
same,promoter activity interaction Z-score,[3]; [8],-0.425 ± 1.4
same,promoter activity interaction Z-score,[3]; [9],-0.436 ± 0.19
same,promoter activity interaction Z-score,[3]; [10],0.622 ± 1.5
same,promoter activity interaction Z-score,[3]; [11],-0.234 ± 0.026
Cc1onc(-c2ccccc2)c1C(=O)N[C@@H]1C(=O)N2[C@@H]1SC(C)(C)[C@@H]2C(=O)O [Oxacillin],promoter activity interaction Z-score,[4]; [24],0.053 ± 0.18
same,promoter activity interaction Z-score,[4]; [25],-0.268 ± 0.44
same,promoter activity interaction Z-score,[4]; [26],-0.0793 ± 0.23
same,promoter activity interaction Z-score,[4]; [27],-0.33 ± 0.59
same,promoter activity interaction Z-score,[4]; [28],0.196 ± 0.12
same,promoter activity interaction Z-score,[4]; [29],1.12 ± 0.86
same,promoter activity interaction Z-score,[4]; [30],0.498 ± 0.18
same,promoter activity interaction Z-score,[4]; [31],-0.172 ± 0.078
same,promoter activity interaction Z-score,[4]; [32],0.0571 ± 0.33
same,promoter activity interaction Z-score,[4]; [33],0.268 ± 0.39
same,promoter activity interaction Z-score,[4]; [34],-0.074 ± 0.13
same,promoter activity interaction Z-score,[4]; [35],0.181 ± 0.15
same,promoter activity interaction Z-score,[4]; [36],0.273 ± 0.22
same,promoter activity interaction Z-score,[4]; [37],0.585 ± 0.21
same,promoter activity interaction Z-score,[4]; [38],0.529 ± 0.22
same,promoter activity interaction Z-score,[4]; [39],0.643 ± 0.31
same,promoter activity interaction Z-score,[5]; [24],-0.0416 ± 0.14
same,promoter activity interaction Z-score,[5]; [25],-0.145 ± 0.48
same,promoter activity interaction Z-score,[5]; [26],-0.0895 ± 0.14
same,promoter activity interaction Z-score,[5]; [27],0.143 ± 0.032
same,promoter activity interaction Z-score,[5]; [28],0.221 ± 0.0058
same,promoter activity interaction Z-score,[5]; [29],0.189 ± 0.3
same,promoter activity interaction Z-score,[5]; [30],0.0302 ± 0.28
same,promoter activity interaction Z-score,[5]; [31],0.214 ± 0.17
same,promoter activity interaction Z-score,[5]; [32],-0.151 ± 0.12
same,promoter activity interaction Z-score,[5]; [33],-0.0728 ± 0.16
same,promoter activity interaction Z-score,[5]; [34],0.0223 ± 0.02
same,promoter activity interaction Z-score,[5]; [35],0.133 ± 0.06
same,promoter activity interaction Z-score,[5]; [36],0.0879 ± 0.03
same,promoter activity interaction Z-score,[5]; [37],0.194 ± 0.076
same,promoter activity interaction Z-score,[5]; [38],-0.03 ± 0.043
same,promoter activity interaction Z-score,[5]; [39],0.211 ± 0.2
same,promoter activity interaction Z-score,[6]; [24],-0.0698 ± 0.15
same,promoter activity interaction Z-score,[6]; [25],-0.00609 ± 0.034
same,promoter activity interaction Z-score,[6]; [26],0.0977 ± 0.018
same,promoter activity interaction Z-score,[6]; [27],-0.311 ± 0.1
same,promoter activity interaction Z-score,[6]; [28],0.087 ± 0.12
same,promoter activity interaction Z-score,[6]; [29],0.0472 ± 0.028
same,promoter activity interaction Z-score,[6]; [30],-0.0746 ± 0.027
same,promoter activity interaction Z-score,[6]; [31],-0.46 ± 0.051
same,promoter activity interaction Z-score,[6]; [32],-0.222 ± 0.18
same,promoter activity interaction Z-score,[6]; [33],-0.0625 ± 0.059
same,promoter activity interaction Z-score,[6]; [34],-0.00193 ± 0.23
same,promoter activity interaction Z-score,[6]; [35],-0.245 ± 0.077
same,promoter activity interaction Z-score,[6]; [36],-0.192 ± 0.041
same,promoter activity interaction Z-score,[6]; [37],-0.163 ± 0.035
same,promoter activity interaction Z-score,[6]; [38],-0.112 ± 0.052
same,promoter activity interaction Z-score,[6]; [39],-0.2749 ± 0.002
same,promoter activity interaction Z-score,[7]; [24],0.23 ± 0.46
same,promoter activity interaction Z-score,[7]; [25],-0.204 ± 0.21
same,promoter activity interaction Z-score,[7]; [26],0.703 ± 0.91
same,promoter activity interaction Z-score,[7]; [27],0.0892 ± 0.53
same,promoter activity interaction Z-score,[7]; [28],0.678 ± 0.061
same,promoter activity interaction Z-score,[7]; [29],0.797 ± 0.28
same,promoter activity interaction Z-score,[7]; [30],1.14 ± 0.72
same,promoter activity interaction Z-score,[7]; [31],-0.107 ± 0.53
same,promoter activity interaction Z-score,[7]; [32],0.461 ± 0.27
same,promoter activity interaction Z-score,[7]; [33],0.0383 ± 0.29
same,promoter activity interaction Z-score,[7]; [34],0.0292 ± 0.36
same,promoter activity interaction Z-score,[7]; [35],0.0474 ± 0.046
same,promoter activity interaction Z-score,[7]; [36],1.42 ± 0.14
same,promoter activity interaction Z-score,[7]; [37],1.05 ± 0.48
same,promoter activity interaction Z-score,[7]; [38],0.898 ± 0.69
same,promoter activity interaction Z-score,[7]; [39],0.846 ± 0.19
same,promoter activity interaction Z-score,[1]; [24],0.088 ± 0.58
same,promoter activity interaction Z-score,[1]; [25],-0.319 ± 0.36
same,promoter activity interaction Z-score,[1]; [26],0.652 ± 0.036
same,promoter activity interaction Z-score,[1]; [27],0.106 ± 0.47
same,promoter activity interaction Z-score,[1]; [28],0.612 ± 0.26
same,promoter activity interaction Z-score,[1]; [29],0.925 ± 0.46
same,promoter activity interaction Z-score,[1]; [30],0.609 ± 0.17
same,promoter activity interaction Z-score,[1]; [31],0.778 ± 0.55
same,promoter activity interaction Z-score,[1]; [32],0.467 ± 0.023
same,promoter activity interaction Z-score,[1]; [33],-0.206 ± 0.25
same,promoter activity interaction Z-score,[1]; [34],0.275 ± 0.38
same,promoter activity interaction Z-score,[1]; [35],0.757 ± 0.4
same,promoter activity interaction Z-score,[1]; [36],0.385 ± 0.34
same,promoter activity interaction Z-score,[1]; [37],1.01 ± 0.081
same,promoter activity interaction Z-score,[1]; [38],0.222 ± 0.11
same,promoter activity interaction Z-score,[1]; [39],1.08 ± 0.62
same,promoter activity interaction Z-score,[2]; [24],-0.0338 ± 0.24
same,promoter activity interaction Z-score,[2]; [25],-0.139 ± 0.028
same,promoter activity interaction Z-score,[2]; [26],-0.137 ± 0.026
same,promoter activity interaction Z-score,[2]; [27],0.0469 ± 0.46
same,promoter activity interaction Z-score,[2]; [28],0.0426 ± 0.12
same,promoter activity interaction Z-score,[2]; [29],0.0745 ± 0.03
same,promoter activity interaction Z-score,[2]; [30],-0.157 ± 0.17
same,promoter activity interaction Z-score,[2]; [31],-0.0373 ± 0.73
same,promoter activity interaction Z-score,[2]; [32],0.0115 ± 0.12
same,promoter activity interaction Z-score,[2]; [33],-0.148 ± 0.13
same,promoter activity interaction Z-score,[2]; [34],-0.0916 ± 0.13
same,promoter activity interaction Z-score,[2]; [35],0.0598 ± 0.27
same,promoter activity interaction Z-score,[2]; [36],-0.0461 ± 0.098
same,promoter activity interaction Z-score,[2]; [37],-0.0772 ± 0.096
same,promoter activity interaction Z-score,[2]; [38],-0.0369 ± 0.08
same,promoter activity interaction Z-score,[2]; [39],0.0279 ± 0.51
same,promoter activity interaction Z-score,[3]; [24],-0.367 ± 0.24
same,promoter activity interaction Z-score,[3]; [25],-0.79 ± 0.24
same,promoter activity interaction Z-score,[3]; [26],-0.414 ± 0.28
same,promoter activity interaction Z-score,[3]; [27],-0.864 ± 0.42
same,promoter activity interaction Z-score,[3]; [28],0.453 ± 0.31
same,promoter activity interaction Z-score,[3]; [29],0.956 ± 0.37
same,promoter activity interaction Z-score,[3]; [30],0.349 ± 0.2
same,promoter activity interaction Z-score,[3]; [31],-0.174 ± 0.0082
same,promoter activity interaction Z-score,[3]; [32],-0.798 ± 0.98
same,promoter activity interaction Z-score,[3]; [33],-0.615 ± 0.57
same,promoter activity interaction Z-score,[3]; [34],-0.016 ± 0.46
same,promoter activity interaction Z-score,[3]; [35],-0.0987 ± 0.39
same,promoter activity interaction Z-score,[3]; [36],-0.558 ± 0.11
same,promoter activity interaction Z-score,[3]; [37],-0.589 ± 0.39
same,promoter activity interaction Z-score,[3]; [38],-0.155 ± 0.7
same,promoter activity interaction Z-score,[3]; [39],-0.224 ± 1.2
